Experimental data taken from PubChem BioAssay (NCI).
“And” between values parts separate entries of the source, which are not always exact repeats. Equal values may be shown once. The panel holds about 83,000 compounds, 20% with a hit somewhere; the sample as a whole holds those more often.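 Method: cells in 96-well plates; compound added at one concentration; 48 h incubation; percent growth measured; values under 10 scored active.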 More than one record can exist for a structure, and the calls need not agree. The source made the active and inactive calls.

Assays:
Test in all cases: NCI-60 one-dose screen, 48 h (100 = growth as untreated, 0 = no growth, -100 = all killed)
Conditions in all cases: 10 µM unless noted
DU-145 prostate = tested on: DU-145 prostate
K-562 leukemia = tested on: K-562 leukemia
MALME-3M melanoma = tested on: MALME-3M melanoma
MDA-MB-231 breast = tested on: MDA-MB-231 breast
RXF 393 renal = tested on: RXF 393 renal
SF-268 CNS = tested on: SF-268 CNS
SF-295 CNS = tested on: SF-295 CNS
SF-539 CNS = tested on: SF-539 CNS
UACC-257 melanoma = tested on: UACC-257 melanoma
M14 melanoma = tested on: M14 melanoma

| SMILES | growth (DU-145 prostate) | growth (K-562 leukemia) | growth (MALME-3M melanoma) | growth (MDA-MB-231 breast) | growth (RXF 393 renal) | growth (SF-268 CNS) | growth (SF-295 CNS) | growth (SF-539 CNS) | growth (UACC-257 melanoma) | growth (M14 melanoma) |
| --- | --- | --- | --- | --- | --- | --- | --- | --- | --- | --- |
| COc1ccc(-c2ncnc3c2ncn3C/C=C/CCl)cc1 | 81.8% (inactive) and 112% (inactive) | 67.2% (inactive) and 77.5% (inactive) | 61.8% (inactive) and 49.7% (inactive) | 88.8% (inactive) and 89.2% (inactive) | 7.94% (active) and 42.6% (inactive) | 87.7% (inactive) and 86.8% (inactive) | 109% (inactive) and 92.6% (inactive) | 75.9% (inactive) and 98.9% (inactive) | 80.5% (inactive) and 77.7% (inactive) | 70.9% (inactive) and 87% (inactive) |
| O=CC(O)C(O)C(O)CO (stereo not given) | 107% (inactive) and 108% (inactive) | 114% (inactive) and 99.3% (inactive) | 122% (inactive) | 92.5% (inactive) and 125% (inactive) | 104% (inactive) | 107% (inactive) and 100% (inactive) | 121% (inactive) | 88.1% (inactive) and 111% (inactive) | 106% (inactive) | 113% (inactive) and 98% (inactive) |
| CCN(CC)CCNc1cc(-c2cccc(OC(F)(F)F)c2)nc2ccc(N3CCCC3)cc12 | 60.6% (inactive) and 19% (inactive) and 45.4% (inactive) | -23% (active) and -25.5% (active) and -21% (active) | -50.9% (active) and -42.3% (active) and -14.1% (active) | 0.557% (active) and -6.72% (active) and -8.3% (active) | 16.3% (inactive) and -15.5% (active) and 34.2% (inactive) | 61.1% (inactive) and 18.8% (inactive) and 34.5% (inactive) | 72% (inactive) and -26.3% (active) and 35.1% (inactive) | 31.6% (inactive) and -38.2% (active) and 56.9% (inactive) | 62.5% (inactive) and -10.1% (active) and -0.682% (active) | -85.8% (active) and -56.6% (active) and -63.5% (active) |
| CN(C)c1ccc2nc3ccc(=[N+](C)C)cc-3sc2c1 | 33.3% (inactive) and 39.8% (inactive) and 87.1% (inactive) | 27.4% (inactive) and 41.7% (inactive) and 43.5% (inactive) | -30.4% (active) and -12.7% (active) and 48.8% (inactive) | 8.14% (active) and 10% (active) and 33.4% (inactive) | 79.9% (inactive) and 65.7% (inactive) and 82.6% (inactive) | 27.7% (inactive) and 22.8% (inactive) and 26.2% (inactive) | 17.2% (inactive) and 17.6% (inactive) and 43% (inactive) | 28.4% (inactive) and 3.79% (active) and 15.5% (inactive) | -12.8% (active) and -22.4% (active) and 17.8% (inactive) | 2.78% (active) and 3.94% (active) and 15.5% (inactive) |
| COC(=O)c1nc(N)nc(C(=O)OC)c1C(=O)c1ccc(OC)cc1 | 97.2% (inactive) and 48.2% (inactive) | 102% (inactive) and 52% (inactive) | 100% (inactive) and 50.4% (inactive) | 107% (inactive) and 53.8% (inactive) | 103% (inactive) and 9.98% (active) | 97.9% (inactive) and 92.8% (inactive) | 108% (inactive) and 102% (inactive) | 97.4% (inactive) and 59.8% (inactive) | 100% (inactive) and 86.7% (inactive) | 108% (inactive) and 48.5% (inactive) |
| COc1cc(/C=N/Nc2nc3c([nH]2)c(=O)n(C)c(=O)n3C)ccc1O | 114% (inactive) | 91.4% (inactive) and 106% (inactive) | 88.5% (inactive) and 97.9% (inactive) | 96.4% (inactive) and 107% (inactive) | 122% (inactive) and 123% (inactive) | 104% (inactive) and 109% (inactive) | 115% (inactive) and 118% (inactive) | 89.9% (inactive) and 104% (inactive) | 102% (inactive) and 110% (inactive) | 102% (inactive) and 108% (inactive) |
| Nc1n[nH]c(=S)n1-c1ccc(Cl)cc1 | 108% (inactive) | 102% (inactive) | 102% (inactive) | 112% (inactive) | 96.7% (inactive) | 100% (inactive) | 148% (inactive) | 93% (inactive) | 93.5% (inactive) | 101% (inactive) |
| CC1=C[C@H]2c3c(c(O)c(O)c4oc5cc(O)cc(O)c5c(=O)c34)[C@H](c3cc(O)c(O)c4oc5cc(O)cc(O)c5c(=O)c34)[C@H]2C(C)(C)C1 | 22.6% (inactive) and -4.25% (active) | 2.32% (active) | 10.8% (inactive) and -30.5% (active) | -7.38% (active) and -58.3% (active) | -4.11% (active) | 10.3% (inactive) and -12.3% (active) | -47.5% (active) and -27.1% (active) | -33.5% (active) and -26.5% (active) | 21% (inactive) and 0.565% (active) | -9.96% (active) and -19.6% (active) |
| O=C(N/N=C/c1ccccc1)N/N=C/c1ccccc1 | 131% (inactive) and 109% (inactive) | 95% (inactive) | 94.4% (inactive) and 107% (inactive) | 106% (inactive) | 107% (inactive) and 98.5% (inactive) | 112% (inactive) and 100% (inactive) | 92.4% (inactive) and 105% (inactive) | 100% (inactive) and 98.3% (inactive) | 90.3% (inactive) and 106% (inactive) | 123% (inactive) and 115% (inactive) |
| NCCSC(C[N+](=O)[O-])c1ccccc1Cl (stereo not given) | 37.6% (inactive) | -48.3% (active) | 98.8% (inactive) | 115% (inactive) | 11% (inactive) | 84.8% (inactive) | 101% (inactive) | 94.6% (inactive) | -3.93% (active) | 74.4% (inactive) |
| N=C1N=C(N)CS1 | 115% (inactive) | 105% (inactive) | 114% (inactive) | 115% (inactive) | 99.4% (inactive) | 107% (inactive) | 96.5% (inactive) | 110% (inactive) | 106% (inactive) | 108% (inactive) |
| O=C(Oc1cccc(OC(=O)c2ccccc2)c1)c1ccccc1 | 111% (inactive) and 105% (inactive) | 79.3% (inactive) and 88.5% (inactive) | 119% (inactive) and 110% (inactive) | 96.2% (inactive) and 107% (inactive) | 121% (inactive) | 92% (inactive) and 94.7% (inactive) | 103% (inactive) and 99% (inactive) | 96.8% (inactive) and 96.1% (inactive) | 111% (inactive) | 116% (inactive) and 99.4% (inactive) |
| CC(=O)Nc1ccc2cc3ccc(NC(C)=O)cc3nc2c1 | 64.5% (inactive) and 38.2% (inactive) | 66% (inactive) and 98.4% (inactive) | 134% (inactive) and 94.6% (inactive) | 65% (inactive) and 75.7% (inactive) | 82.7% (inactive) and 103% (inactive) | 64.2% (inactive) and 57% (inactive) | 71.9% (inactive) and 57.9% (inactive) | 96.4% (inactive) and 87.4% (inactive) | 111% (inactive) and 118% (inactive) | 88% (inactive) and 87.8% (inactive) |
| CCCCOc1cc(C(=O)NCCN(CC)CC)c2ccccc2n1 | 109% (inactive) and 106% (inactive) | 92.4% (inactive) and 104% (inactive) | 93% (inactive) and 106% (inactive) | 86.5% (inactive) and 96.9% (inactive) | 80.7% (inactive) and 94% (inactive) | 103% (inactive) and 101% (inactive) | 92.5% (inactive) and 97.5% (inactive) | 95.2% (inactive) and 106% (inactive) | 62.2% (inactive) | 93.8% (inactive) and 105% (inactive) |
